# Compound activity as filed in PubChem BioAssay.
# Dicer inh: inhibitors of human Dicer processing of pre-microRNA. Q9UPY3. AID 1347074. cat-ELCCA pre-miR-21 Dicer processing, chemiluminescence; active compounds read high. actives 6% (n = 47,000). z-score at 25 µM; in the data active means z-score above about 3, passing the limit was not always enough;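 further: plate controls were vehicle for no effect and no enzyme for full effect; higher signal means more uncleaved substrate so more Dicer inhibition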
# Target sequence (Q9UPY3 whole entry, looked up): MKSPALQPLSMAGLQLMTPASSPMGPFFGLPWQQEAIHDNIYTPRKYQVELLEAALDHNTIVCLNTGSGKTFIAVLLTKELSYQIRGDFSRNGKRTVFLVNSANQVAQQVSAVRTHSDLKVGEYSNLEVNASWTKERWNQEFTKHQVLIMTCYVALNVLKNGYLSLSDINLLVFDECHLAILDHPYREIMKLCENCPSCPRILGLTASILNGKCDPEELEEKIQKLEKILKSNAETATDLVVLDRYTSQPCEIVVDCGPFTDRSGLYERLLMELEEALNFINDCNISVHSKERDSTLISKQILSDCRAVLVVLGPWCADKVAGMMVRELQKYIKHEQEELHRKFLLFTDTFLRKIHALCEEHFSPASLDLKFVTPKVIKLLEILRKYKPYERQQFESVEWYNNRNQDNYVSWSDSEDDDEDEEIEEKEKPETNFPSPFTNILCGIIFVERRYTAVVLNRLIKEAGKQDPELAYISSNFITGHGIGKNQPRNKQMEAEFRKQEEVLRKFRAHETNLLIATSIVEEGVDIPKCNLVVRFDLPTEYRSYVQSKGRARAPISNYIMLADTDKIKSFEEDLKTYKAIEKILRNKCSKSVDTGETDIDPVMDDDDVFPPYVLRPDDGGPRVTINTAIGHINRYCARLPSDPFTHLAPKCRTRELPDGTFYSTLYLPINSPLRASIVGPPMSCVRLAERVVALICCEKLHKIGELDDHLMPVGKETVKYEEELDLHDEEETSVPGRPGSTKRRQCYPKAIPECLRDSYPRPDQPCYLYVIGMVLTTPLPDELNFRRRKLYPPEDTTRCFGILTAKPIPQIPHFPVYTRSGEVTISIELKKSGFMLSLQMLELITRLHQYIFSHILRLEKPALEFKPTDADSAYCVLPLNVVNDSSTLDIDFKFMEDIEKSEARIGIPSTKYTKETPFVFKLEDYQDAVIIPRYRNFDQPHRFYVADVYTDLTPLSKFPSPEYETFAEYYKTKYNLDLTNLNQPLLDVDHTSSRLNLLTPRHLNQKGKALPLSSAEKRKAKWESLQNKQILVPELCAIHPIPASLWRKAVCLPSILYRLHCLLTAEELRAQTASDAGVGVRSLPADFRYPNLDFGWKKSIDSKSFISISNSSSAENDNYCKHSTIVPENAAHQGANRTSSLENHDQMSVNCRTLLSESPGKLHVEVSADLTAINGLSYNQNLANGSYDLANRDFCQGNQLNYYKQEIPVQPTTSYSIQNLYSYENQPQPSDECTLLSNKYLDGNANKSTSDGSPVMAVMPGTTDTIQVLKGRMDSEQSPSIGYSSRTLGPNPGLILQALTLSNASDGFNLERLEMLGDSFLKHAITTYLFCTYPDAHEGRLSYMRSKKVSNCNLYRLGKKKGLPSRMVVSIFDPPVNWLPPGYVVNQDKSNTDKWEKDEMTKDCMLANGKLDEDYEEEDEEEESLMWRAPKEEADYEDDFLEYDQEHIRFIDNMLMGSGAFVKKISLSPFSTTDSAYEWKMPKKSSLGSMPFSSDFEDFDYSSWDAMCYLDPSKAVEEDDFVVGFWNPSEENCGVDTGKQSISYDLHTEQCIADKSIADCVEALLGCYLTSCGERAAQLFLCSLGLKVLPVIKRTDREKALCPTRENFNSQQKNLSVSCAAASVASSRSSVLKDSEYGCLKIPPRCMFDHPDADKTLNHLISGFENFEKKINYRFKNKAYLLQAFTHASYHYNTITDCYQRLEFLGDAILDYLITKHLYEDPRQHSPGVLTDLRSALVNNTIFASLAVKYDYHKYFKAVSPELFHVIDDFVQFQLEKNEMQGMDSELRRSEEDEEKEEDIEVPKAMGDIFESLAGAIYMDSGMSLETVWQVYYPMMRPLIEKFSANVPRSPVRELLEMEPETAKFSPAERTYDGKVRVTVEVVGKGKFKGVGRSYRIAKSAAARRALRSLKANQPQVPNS
# Starred values were filed as active, the others as inactive. Only a selection was taken, and hits are over-represented in it overall.
SMILES,Dicer inh
Cc1cc(C(=O)C(F)(F)F)c(C)n1-c1ccccc1,0.5
COc1cccc(N2C(=O)C3C4c5ccccc5C(c5ccccc54)C3C2=O)c1 (stereo not given),3.7*
CCSc1nnc2c(n1)OC(c1ccc(O)c(O)c1)Nc1ccccc1-2 (stereo not given),2.3
CSc1nc(C)nc(N/C=C(\C#N)S(=O)(=O)c2ccc(C)cc2)n1,-2.2
O=C(O)CSCC(=O)Nc1ccc(C(F)(F)F)cn1,-1.2
Cc1nnc2sc(-c3cccc(F)c3)nn12,0.5
CCCNC(=O)c1nn2c(c1Br)NC(c1cccs1)CC2C(F)(F)F (stereo not given),-0.29
O=C(Nc1ccc(S(=O)(=O)N2CCCC2)cc1)c1sc2ccccc2c1Cl,-2.3
CCOc1ccc(N2CC(c3nc4ccccc4n3CC)CC2=O)cc1 (stereo not given),2.9
CCCCOC(=O)Nc1ccc(N(CC)CC)cc1,2
COc1ccc(NS(=O)(=O)c2ccc(F)cc2)cc1OC1CCCC1,-0.39
CC(C)(C)C1CCC(OC(=O)Cn2cnc([N+](=O)[O-])n2)CC1 (stereo not given),3.1*
CCCC(=O)c1cc2cc(Br)cc(Br)c2oc1=O,-0.04
c1ccc2c(-c3csc(-c4ccc5c(c4)OCCO5)n3)coc2c1,-0.58
C=CCn1c(SCC)nc2c(c1=O)C1(CCCC1)Cc1ccccc1-2,-3.6
CC(=O)N(Cc1ccccc1)c1nc2c([nH]1)c(=O)n(C)c(=O)n2C,-0.76
C#Cc1cccc(NC(=S)NNC(=S)Nc2cccc(C#C)c2)c1,8.9*
CCOC(=O)c1cnc2ccc(OCC)cc2c1Cl,0.45
C=CCn1cnnc1C(CCC(C)C)CC(C)(C)O (stereo not given),3.8*
COc1ccc(C(=O)Oc2ccc3c(=O)c(Oc4ccccc4Br)coc3c2)cc1OC,3.1*
COc1cccc(C2Oc3c(OC)cccc3C3CC(c4cc(OC)ccc4O)=NN32)c1 (stereo not given),2.6
N#CC(C#N)=NNc1cc(-c2ccccc2)[nH]n1,-1.7
C[C@@H](NCCc1ccc(O)cc1)[C@@H](O)c1ccc(O)cc1,9.7*
CC(C)(C)OC(=O)/C(C#N)=C/c1ccc(Cl)cc1,1
CCN(CC)CC(=O)NN1CC(=O)N(c2cccc(Cl)c2)CC1=O,-0.21
SMILES,Dicer inh
Cc1cc(N2CCN(CCO)CC2)n2c(nc3ccccc32)c1C#N,5.3*
Cc1ccccc1-c1nc(C2CCCCC2)no1,1.7
Cc1ccc(NC(=S)N2CCCc3cccc(C)c32)c(C)c1,0.02
CC(C)NC(=O)Nc1ccc(OCc2ncc(C(F)(F)F)cc2Cl)cc1,-1.7
O=C(/C=C/c1cc(-c2ccccc2)c(C(F)(F)F)s1)c1ccc(Cl)cc1,0.16
NC(=O)CSc1nc2ccccc2n1CCO,12
O=C(Nc1ccccc1)n1nnc(C2CN(Cc3ccccc3)CN(Cc3ccccc3)C2)n1,-1.1
CCOC(=O)/C(C#N)=C/Nc1ccc2c(c1)CCN2C(C)=O,1.3
CN1CCN(c2oc(-c3ccc(F)cc3)nc2C#N)CC1,0.07
Cc1ccc(NC(=S)Nc2ccc(C)c(C)c2)cc1C,-0.26
CCOc1ccc(C2Nc3ccc4ncccc4c3C3=C2C(=O)CCC3)cc1 (stereo not given),0.74
Cc1ccc(-c2noc(-c3ccco3)n2)cc1,0.03
CCOC(=O)c1c(N)oc2c(-c3ccc(C)cc3)c3c(C(=O)OCC)c(N)oc3cc12,-1.6
CCCOc1ccc(N2C(=O)CC(N3CCN(C(=O)OCC)CC3)C2=O)cc1 (stereo not given),-0.91
O=C(Oc1c(-c2ccccc2)c(=O)n2c3c(cccc13)CC2)c1cccs1,4*
CCCCSC1=C(C#N)C(=O)NCS1,5.7*
CCOC(=O)C(NC(=O)Nc1ccccc1)(Nc1ccc(C)cc1)C(F)(F)F (stereo not given),1.8
C/C(=N/OC(=O)c1ccsc1)c1oc(C)nc1C,-1.6
Cn1c(Sc2ncc(C#N)c(N)n2)nnc1-c1ccncc1,1.5
CC(C(c1cccs1)c1c(N)n(C)c(=O)n(C)c1=O)[N+](=O)[O-] (stereo not given),-2.4
O=c1c(-c2ccccc2)c(O)c2cccc3c4c(n1c23)CCCC4,1.2
Cc1cc(C)nc(-n2ncc3c2CCCC3=O)n1,-1.3
O=C1c2oc3ccccc3c(=O)c2C(c2ccc(OCc3ccccc3)cc2)N1c1ccccn1 (stereo not given),2
COc1cc2nc(NC(=O)c3ccco3)sc(=O)c2cc1OC,1
CCCCNCCn1cnc2c(N)ncnc21,-3.1
SMILES,Dicer inh
CCOC(=O)C1(C(F)(F)F)N=C(N2CCOCC2)Oc2c1c(C)nn2-c1ccccc1 (stereo not given),-1.9
Cc1cccc(C(=O)Oc2ccc3oc(=O)sc3c2)c1,5.5*
O=c1[nH]nc(-c2ccccc2)c2ccccc12,-0.94
Clc1ccc(CSc2nnc(SCc3ccc(Cl)cc3)s2)cc1,0.51
CC1(C)CC(=O)c2cc3c(N)c(C(=O)c4ccc(F)cc4)sc3nc2C1,0.41
Fc1cccc(NC(=S)NNc2ccccc2)c1,5.9*
O=[N+]([O-])c1ccccc1-c1ncc2ccccn12,-0.04
Fc1ccc(-c2cn3nc(C(F)(F)F)sc3n2)cc1,0.32
Cc1nc(N(C)C)c(C#N)c(C)c1[N+](=O)[O-],-0.48
COCc1nc(-c2cc3ccc(C)cc3[nH]c2=O)no1,0.75
CCn1c(SCC(=O)O)nc2ccccc21,3.1*
Cc1cccc2[nH]c(-c3ccc(N)cc3)nc12,6.8*
O=C(CSc1nnnn1-c1ccccc1)N1CCN(S(=O)(=O)c2ccccc2)C1,2.9
O=S(=O)(Nc1cccc2ccccc12)c1cccs1,2.4
CC(=O)O[C@@H]1OC[C@@H](OC(C)=O)[C@H](OC(C)=O)[C@H]1OC(C)=O,51
Cc1c(CC(=O)N(C)C)sc2ccccc12,-1.2
Fc1c(F)c(Oc2ccccc2)c(F)c(F)c1Oc1ccccc1,0.05
Cc1cc(C(F)(F)F)n2nc(C)c(C#N)c2n1,0.55
FC(F)(F)c1[nH]ncc1-c1nnnn1-c1ccc(Cl)cc1,4.8*
CCOC(=O)c1sc(SCc2ccccc2)c2c1CCCC2=O,-1.6
O=c1[nH]c2c(nnn2Cc2ccccc2Cl)c(=O)n1-c1cccc(Cl)c1,2.4
O=C(CN1C(=O)NC2NC(=O)NC21)NC1CCCCC1 (stereo not given),3.2*
Cc1cc(=O)c2c(Cl)ccc(C)c2[nH]1,-1.7
CCOC(=O)Cn1c(-c2cccnc2)nc(-c2ccccc2)c1-c1ccccc1,1.1
Cc1cccc(-c2nnc(-c3ccccc3)o2)c1,2.6
O=C(CSc1nnc(-c2ccco2)n1-c1ccc(OCc2ccccc2)cc1)c1ccccc1,-0.72
CCc1ccc2[nH]c(C(=O)NCCN3CCOCC3)cc2c1,-1.8
C=CCn1c(C(C)Oc2ccccc2-c2ccccc2)n[nH]c1=S (stereo not given),0.1
